PubChem BioAssay AID1814 (Broad Institute, 2009)
About 22,000 (7.3%) of roughly 300,000 compounds were called active. Inconclusive results (about 2%) are left out. Many of the other results were omitted from the sample, so actives are more common in it than they were. Unmarked numbers belong to inactive results. No stated cut-off is given here; in the data, active means activity score below about -60%; inconclusive means mostly about -28% to -61%; inactive means positive scores.

Experiment: Activators via SNCA 5'UTR binding, MLPCN (AID 1814)
Details: alpha-synuclein 5'UTR reporter, activators screen; hits give low values; tested at 7.5 µM
For `CCc1ccc(NC(=O)N2CCc3ccccc3C2)cc1`, the activity score was -68.2% (active). In the case of `Cc1ccc(NC(=O)C2CC2c2ccccc2)cc1` (configuration not stated), the activity score is reported as -65.1% (active). `COC(=O)Cc1[nH]n(-c2nc3ccccc3s2)c(=O)c1C(C)=Nc1ccc(OC)cc1` gave an activity score of 68.9%. With `O=C(OCc1ccccc1F)c1ccc2c(c1)OCCO2` the activity score was -210% (active). In the case of `COc1ccc(NC(=O)c2ccc(OC)cc2)cc1`, the activity score is reported as -63% (active). For `COc1ccc(C(=O)NC2=NCCS2)c(OC)c1`, the activity score was -111% (active). With `Cc1c(C(=O)N2CCCc3ccccc32)oc2ccccc12` the activity score was -96.2% (active). In the case of `NC(=O)c1c(NC(=O)c2ccccc2)sc2c1CCCC2`, the activity score is reported as -148% (active). In the case of `Cc1ccc(C(=O)Nc2ccc3c(c2)OCO3)cc1S(=O)(=O)N1CCCCC1`, the activity score is reported as -66.6% (active). In the case of `COC(=O)c1ccc(CNC(=O)c2ccc3oc(C(C)C)nc3c2)cc1`, the activity score is reported as -95.9% (active). With `Cc1csc(NC(=O)c2ccc(C)s2)n1` the activity score was -174% (active). In the case of `Clc1ccc(-c2csc(-c3ccncc3)n2)cc1`, the activity score is reported as -135% (active). With `COc1ccc(N=C(C)c2sc3ccccc3c2O)cc1` the activity score was -125% (active). In the case of `COc1cc(SC)ccc1C(=O)NCCOc1ccccc1Cl`, the activity score is reported as -151% (active). For `COc1ccc(-c2csc(Nc3ccc(O)cc3)n2)cc1`, the activity score was -170% (active). With `CC(=O)c1cc(C#N)c(SCC(=O)Nc2nccs2)nc1C` the activity score was -110% (active). With `COc1cccc(/C=N/Nc2ccc(Cl)nn2)c1` the activity score was -168% (active). With `CC(C)c1cc(C(=O)N/N=C/C(Br)=C/c2ccccc2)n[nH]1` the activity score was -105% (active). For `COc1ccc2nc(N3CCN(C(=O)c4ccc([N+](=O)[O-])o4)CC3)sc2c1`, the activity score was -160% (active). For `C=CCNC(=O)c1cc(-c2ccccc2O)on1`, the activity score was -65.4% (active). In the case of `COc1ccc(OC)c(Nc2nc(-c3ccc(O)c(O)c3)cs2)c1`, the activity score is reported as -158% (active). In the case of `O=C(Cc1c(F)cccc1Cl)Nc1ncc([N+](=O)[O-])s1`, the activity score is reported as -133% (active). In the case of `CC1CN/C(=C\C(=O)c2ccc(Br)cc2)C(=O)N1` (configuration not stated), the activity score is reported as 62%. In the case of `COC(=O)c1cc(Cl)c(NC(=O)c2ccco2)cc1OC`, the activity score is reported as -96% (active). In the case of `Cc1cc(O)c(NC(=O)c2ccc(C)c([N+](=O)[O-])c2)cc1C`, the activity score is reported as -110% (active). In the case of `CCS(=O)(=O)C1=NSC2=NC(=O)/C(=C\c3cc(C)n(-c4cccc(OC)c4)c3C)C(=N)N21`, the activity score is reported as -130% (active). For `O=C(OCC(=O)c1cccs1)C1=COCCO1`, the activity score was -103% (active). In the case of `Cc1ccc(NC(=O)c2ccc(Oc3ncccn3)cc2)cc1`, the activity score is reported as -124% (active). In the case of `CCCC(=O)N1c2ccc(-c3csc(N)n3)cc2CC1C` (configuration not stated), the activity score is reported as -192% (active). In the case of `O=C1C(C=NCC2CCCO2)=C(O)c2ccccc21` (configuration not stated), the activity score is reported as -95.6% (active). For `COc1ccc(-c2nc3n(c2Br)CCC3)cc1`, the activity score was -122% (active). With `CC(=O)Nc1ccc(Nc2c([N+](=O)[O-])cc(S(C)(=O)=O)cc2[N+](=O)[O-])cc1` the activity score was -75.2% (active). With `S=C(Nc1ccc(Br)cc1Cl)N1CCC2(CC1)OCCO2` the activity score was -70.7% (active). In the case of `Cc1ccccc1-n1c(C)cc(/C=C2\NC(=O)NC2=O)c1C`, the activity score is reported as -131% (active). In the case of `C=CCNc1cnn(-c2ccc(C)cc2)c(=O)c1Cl`, the activity score is reported as -80.9% (active). For `NC(=O)COc1ccc(C23CC4CC(CC(C4)C2)C3)cc1`, the activity score was -101% (active). `Oc1c(CN2CCN(c3ccc(F)cc3)CC2)cc(Cl)c2cccnc12` showed an activity score of 69.6%. For `CC(C)OC(=O)c1sc2nc3c(cc2c1N)C(=O)CCC3`, the activity score was -182% (active). For `C/C(=N\NC(=O)OC(C)(C)C)c1ccc[nH]1`, the activity score was -122% (active). With `CCNC(=O)CSc1nc(-c2ccccc2)cs1` the activity score was -105% (active). In the case of `O=C(/C=C/c1ccc(Cl)c([N+](=O)[O-])c1)c1ccc(O)cc1`, the activity score is reported as -156% (active). With `COc1ccc2nc(Nc3nc(-c4cc5ccccc5oc4=O)cs3)sc2c1` the activity score was -131% (active). `Cc1oc2c(c1C(=O)N1CCOCC1)C(=O)c1ccccc1C2=O` gave an activity score of 101%. For `COc1ccc(/C(O)=C2/C(=O)C(=O)N(CCCN(C)C)C2c2ccccc2)cc1OC` (configuration not stated), the activity score was -86.9% (active). Work on `C(=N\Nc1ccc2ccccc2n1)/c1ccc2c(c1)OCO2` yielded an activity score of 88.2%. In the case of `O=c1[nH]c(/C=C/c2cccc(Br)c2)nc2ccccc12`, the activity score is reported as -125% (active). With `NS(=O)(=O)c1ccc(N=Nc2c(O)[nH]c3ccc(Br)cc23)cc1` the activity score was -119% (active). For `Cc1ccc(-c2nc(-c3cccnc3)sc2CC(=O)Nc2ccc(C)c(Cl)c2)cc1`, the activity score was 54.1%. `OCCN1CCN(C(=S)c2ccc(-c3ccccc3)cc2)CC1` showed an activity score of 88%. For `COCCCNC(=S)NC(=O)c1ccccc1`, the activity score was -88.8% (active). In the case of `CCOc1ccc(/C=N/NC(N)=S)cc1`, the activity score is reported as -63.3% (active). For `Cc1c(C(N)=O)sc2ncn(CCOc3ccccc3)c(=O)c12`, the activity score was -66.2% (active). With `COc1ccc(C2=NN(C(=O)c3ccccc3C(=O)O)C(c3ccccc3O)C2)cc1` (configuration not stated) the activity score was -171% (active). In the case of `COc1ccccc1NC(=O)C1=C(C)Nc2nc3ccccc3n2C1c1cccs1` (configuration not stated), the activity score is reported as 106%. With `O=C1c2ccccc2C(=O)c2c1cccc2N1CCN(CCO)CC1` the activity score was -64.5% (active). With `COc1cccc(-c2nnc(N(C)C(=O)c3ccno3)s2)c1` the activity score was -79.4% (active). With `COC(=O)CCC(=O)N1CCCC(CO)(Cc2ccccc2)C1` (configuration not stated) the activity score was -124% (active). With `CC1CCc2c(sc3nc4n(c(=O)c23)CCS4)C1` (configuration not stated) the activity score was -71.6% (active). With `COc1ccc(-n2nc(C(=O)NCC(=O)N3CCN(c4ccccc4OC)CC3)c3ccccc3c2=O)c(OC)c1` the activity score was -64% (active). For `Clc1ccc(Nc2nc(-c3cccs3)cs2)nc1`, the activity score was -244% (active). For `O=C(Nc1ccc2oc(-c3ccc4ccccc4c3)nc2c1)c1cccs1`, the activity score was -233% (active). In the case of `O=C(Nc1nnc(-c2ccccc2F)s1)c1ccccc1F`, the activity score is reported as -172% (active). In the case of `CCOC(=O)c1c(Cc2ccc(Cl)cc2)c[nH]c1C`, the activity score is reported as -90.9% (active). For `CCN1/C(=C\c2ccc3ccccc3[n+]2CC)Sc2cc(C)ccc21`, the activity score was -332% (active). With `COc1ccccc1C1=Nc2cccc3cccc(c23)N1` the activity score was -62.4% (active). With `COc1ccc2nc(Nc3nc4cc5c(cc4s3)OCCO5)sc2c1` the activity score was -103% (active). In the case of `Cc1ccc(NC(=O)c2sccc2C)cc1[N+](=O)[O-]`, the activity score is reported as -217% (active).
